Measured values from PubChem BioAssay (NCATS).
Inconclusive results are not listed. A call without a number means that no potency is given here. A number with no mark means an inactive call. The source made the active and inactive calls. Calls come from the whole dose curve; as a rule, active = well fitted curve in the direction sought with a large enough effect; inconclusive = small, poorly fitted or top-dose-only effect, or another doubt; inactive = no such curve, though single readings can be large; an effect the other way counts as inactive or inconclusive. Where a SMILES comes first, the peptide text is derived from it.

Assays:
[1] = P-glycoprotein substrates identified in KB-8-5-11 adenocarcinoma cell line, qHTS therapeutic library screen (AID 1346987); note: nearly all actives have a fitted effect of over 65% in size
In short: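 KB-8-5-11: colchicine-selected sub-line of KB-3-1 over-expressing P-gp; assay medium lacked colchicine. 72 h drug exposure at 37 degree C, CellTiter-Glo.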

[2] = test system: Zika virus NS2B-NS3 protease (unlinked complex); test: Primary screen GU Rhodamine qHTS for Zika virus inhibitors: Unlinked NS2B-NS3 protease assay (AID 1347159); note: nearly all actives have a fitted effect of over 60% in size; note: potency is the fitted concentration of half-maximal effect
In short: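 A qHTS format was used, with compound concentrations ranging up to 114 microM. Each compound was preincubated with 25 nM NS2B-NS3 protease, and the substrate was then added at 1.5 microM. Curves were fitted with a 4-parameter Hill model.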

[3] = test system: Zika virus NS2B-NS3 protease (linked construct); test: Primary screen NINDS Rhodamine qHTS for Zika virus inhibitors (AID 1347160); note: nearly all actives have a fitted effect of over 55% in size; note: potency is the fitted concentration of half-maximal effect
In short: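 Kinetic fluorescence (Ex 480 nm, Em 540 nm) over 15 min with 1.5 microM Rhodamine110 peptide and 25 nM linked protease.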

Compound	Potency [1]	Potency [2]	Potency [3]	outcome [1]	activity change, negative = inhibition [2]	outcome [3]
Cc1ccc(-c2c(-c3nn(C)c4ncnc(N5CC[C@H](N6CCCCC6)C5)c34)cnn2C)cc1	inactive	inactive	inactive			
CCC/C=C1\OC(=O)C2=C1CCC(O)C2O (stereo not given)	inactive	inactive	inactive			
CC1(C)CC[C@]2(C(=O)O[C@@H]3O[C@H](CO)[C@@H](O)[C@H](O)[C@H]3O)[C@H](O)C[C@]3(C)C(=CCC4[C@@]5(C)CC[C@H](O[C@@H]6OC[C@@H](O)[C@H](O)[C@H]6O)[C@@](C)(C(=O)O)C5CC[C@]43C)[C@@H]2C1 (stereo not given in full)	inactive	inactive	inactive			
CC(=O)N[C@H]1[C@H](O[C@H]2CC[C@]3(C)C4CC=C5[C@@H]6CC(C)(C)CC[C@]6(C(=O)O)[C@H](O)C[C@@]5(C)[C@]4(C)CC[C@H]3C2(C)C)O[C@H](CO)[C@@H](O)[C@@H]1O (stereo not given in full)	inactive	inactive	inactive			
COc1ccc(/C=C/C(=O)N2CCCC2)cc1	inactive	inactive	inactive			
CC1(C)CC[C@]2(C(=O)O)CC[C@]3(C)C(=CCC4[C@@]5(C)C[C@@H](O)[C@H](O)[C@](C)(CO)C5CC[C@]43C)[C@@H]2[C@@H]1O (stereo not given in full)	inactive	inactive	inactive			
CC1C2=CC(=O)OC2(O)CC2C1C(OC(=O)c1ccccc1)C(OC(=O)c1ccccc1)C1(O)C2(C)CCC(O)C1(C)C(=O)O (stereo not given)	inactive	inactive	inactive			
CC1OC(O[C@H]2CC[C@@]3(C)C(CC[C@]4(C)C3CC=C3C5CC(C)(C)CC[C@]5(C(=O)OC5OC(CO)C(OC6OCC(OC7OCC(O)C(O)C7O)C(O)C6O)C(O)C5O)CC[C@]34C)C2(C)C)C(O)C(O)C1OC1OC(CO)C(O)C(OC2OC(CO)C(O)C(O)C2O)C1O (stereo not given in full)				inactive [at 9.29 µM]	1.81% [at 19.1 µM]	inactive [at 10.7 µM]
CC(=O)NC(Cc1ccccc1)C(=O)NC(C(=O)O)C(C)C (stereo not drawn) (Ac-Phe-Val-OH; configuration not given here)	inactive	inactive	inactive			
CC1=C2C(=O)C=C(CO[C@@H]3O[C@H](CO)[C@@H](O)[C@H](O)[C@H]3O)[C@@H]2[C@H]2OC(=O)[C@H](C)[C@@H]2CC1	inactive	inactive	inactive			
CC1(O)CCC2C(C3C1CCC3(C)O)C2(C)C (stereo not given)	inactive	inactive	inactive			
CC1CCC23COC(=O)C2=CC(O)CC3C1(C)CCc1ccoc1 (stereo not given)	inactive	inactive	inactive			
C/C=C(/C)C(=O)OC1C(OC(C)=O)C23C(O)OC4(CCC5C6(C)CCC(OC7OC(C(=O)O)C(O)C(OC8OC(CO)C(O)C(O)C8OC8OC(C)C(O)C(O)C8OC8OCC(O)C(O)C8O)C7OC7OC(CO)C(O)C(O)C7O)C(C)(C)C6CCC5(C)C4(C)CC2OC(C)=O)C3CC1(C)C (stereo not given)			inactive	inactive [at 9.29 µM]	-1.79% [at 19.1 µM]	
CCC(C)/C=C(C)/C=C/C(=O)C1CCC(O)C(C)(O)C1=O (stereo not given)	inactive	17.8 µM (active)	25.1 µM (active)			
COc1cc(/C=C/C(=O)O)ccc1O[C@@H]1O[C@H](CO)[C@@H](O)[C@H](O)[C@H]1O[C@@H]1OC[C@](O)(CO)[C@H]1O	inactive	inactive	inactive			
